Here are results for 23 compounds from PubChem BioAssay (NCATS).

Experiment [1] addresses Rap guanine nucleotide exchange factor 3 (Homo sapiens) (UniProt O95398). Put plainly: Confirmatory qHTS for antagonist of cAMP-regulated guanine nucleotide exchange factor 3 (EPAC1) (AID 1645880). Also: nearly all actives have a fitted effect of over 55% in size. Also: potency is read from the fitted curve at half-maximal effect.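 As to activity, negative = inhibition: plate controls were DMSO only for no effect and full effect of the ATA control for full effect.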 The note with it: EPAC1 Rap1B-BODIPY-GDP exchange, fluorescence; activity, negative = inhibition: at 115 µM (top of the series). The gist of the method:
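Released BODIPY-GDP fluoresces less than Rap1-bound BODIPY-GDP; the signal is followed at 480/540 nm at 5-min intervals over 30 min, after 5 min at room temperature. Reactions contain 100 nM EPAC1, 250 nM RAP1B-BODIPY-GDP and 50 uM GDP; results are normalized to ATA and DMSO.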

The target is the same in experiment [2]. Put plainly: Confirmatory qHTS for agonist of cAMP-regulated guanine nucleotide exchange factor 3 (EPAC1) (AID 1645881). Also: nearly all actives have a fitted effect of over 75% in size. Also: potency is read from the fitted curve at half-maximal effect.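 As to activation: EPAC1 catalysed release of BODIPY-GDP from Rap1B seen as fluorescence loss; 100% = effect of cAMP agonist control.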
Experiment [3] concerns the target Rap guanine nucleotide exchange factor 4 (Homo sapiens) (UniProt Q8WZA2). Put plainly: Confirmatory qHTS for agonist of cAMP-regulated guanine nucleotide exchange factor 4 (EPAC2) (AID 1645884).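 Also: nucleotide exchange releases bodipy-GDP from Rap1 and this lowers its fluorescence; nearly all actives have a fitted effect of over 65% in size.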 Also: potency is read from the fitted curve at half-maximal effect. As to activation: % is scaled to controls: 0 for no effect and ±100 for the full control effect.
The target in experiment [4] is Rap guanine nucleotide exchange factor 3 (Homo sapiens) (UniProt O95398). As to the kind of experiment: Counterscreen qHTS for antagonist of cAMP-regulated guanine nucleotide exchange factor 3 (EPAC1) (AID 1645888). Also: % of control where 0% means no effect. The gist of the method: (§1)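 Rap1B–BODIPY-GDP (250 nM) with 50 uM GDP; compounds pin-transferred to 9.74 nM–152 uM final (activator) or from 7.32 nM upwards (inhibitor). Fluorescence Ex/Em 480/540 nm read at 5 and 30 min, then after adding cAMP or buffer, at room temperature.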

Experiment [5] has the same target. As to the kind of experiment: Counterscreen qHTS for agonist of cAMP-regulated guanine nucleotide exchange factor 3 (EPAC1) (AID 1645889). Also: nearly all actives have a fitted effect of over 40% in size. Also: potency is read from the fitted curve at half-maximal effect. As to activation: % of control where 0% means no effect. The gist of the method:
as §1

Molecules are shown by their SMILES. Results filed as inconclusive are left out. A number with no mark means an inactive call. Active and inactive are the calls of the source. Calls follow the shape of the dose curve; as a rule, active = well fitted curve in the direction sought with a large enough effect; inconclusive = small, poorly fitted or top-dose-only effect, or another doubt; inactive = no such curve, though single readings can be large; an effect the other way counts as inactive or inconclusive.

Chain of Rap guanine nucleotide exchange factor 4 (Homo sapiens) (Q8WZA2 whole entry, looked up): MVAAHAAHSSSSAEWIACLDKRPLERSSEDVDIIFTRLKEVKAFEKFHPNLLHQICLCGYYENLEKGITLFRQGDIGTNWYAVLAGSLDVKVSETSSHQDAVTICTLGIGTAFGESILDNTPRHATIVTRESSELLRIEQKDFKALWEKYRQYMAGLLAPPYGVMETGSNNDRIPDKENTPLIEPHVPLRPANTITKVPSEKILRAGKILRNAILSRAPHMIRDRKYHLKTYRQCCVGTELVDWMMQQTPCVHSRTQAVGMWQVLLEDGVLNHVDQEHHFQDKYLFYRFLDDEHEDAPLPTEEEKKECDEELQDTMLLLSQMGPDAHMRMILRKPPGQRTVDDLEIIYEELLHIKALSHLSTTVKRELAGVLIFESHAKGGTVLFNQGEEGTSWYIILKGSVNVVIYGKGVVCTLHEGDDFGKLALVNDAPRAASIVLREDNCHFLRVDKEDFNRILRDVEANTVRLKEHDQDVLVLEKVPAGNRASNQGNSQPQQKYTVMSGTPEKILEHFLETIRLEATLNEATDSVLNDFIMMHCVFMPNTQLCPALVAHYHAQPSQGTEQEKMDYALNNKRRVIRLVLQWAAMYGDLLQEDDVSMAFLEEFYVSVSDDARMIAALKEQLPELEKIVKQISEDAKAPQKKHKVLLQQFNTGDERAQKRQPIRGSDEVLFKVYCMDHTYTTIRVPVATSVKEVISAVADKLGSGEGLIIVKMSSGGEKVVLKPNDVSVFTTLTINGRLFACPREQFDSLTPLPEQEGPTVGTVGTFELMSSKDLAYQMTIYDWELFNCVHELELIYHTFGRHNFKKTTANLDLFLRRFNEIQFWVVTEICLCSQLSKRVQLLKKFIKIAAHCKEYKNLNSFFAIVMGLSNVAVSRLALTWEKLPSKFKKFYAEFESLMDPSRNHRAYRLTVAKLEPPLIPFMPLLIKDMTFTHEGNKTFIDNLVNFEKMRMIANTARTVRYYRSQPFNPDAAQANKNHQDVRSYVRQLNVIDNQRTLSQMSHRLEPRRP
Chain of Rap guanine nucleotide exchange factor 3 (Homo sapiens) (O95398 whole entry, looked up): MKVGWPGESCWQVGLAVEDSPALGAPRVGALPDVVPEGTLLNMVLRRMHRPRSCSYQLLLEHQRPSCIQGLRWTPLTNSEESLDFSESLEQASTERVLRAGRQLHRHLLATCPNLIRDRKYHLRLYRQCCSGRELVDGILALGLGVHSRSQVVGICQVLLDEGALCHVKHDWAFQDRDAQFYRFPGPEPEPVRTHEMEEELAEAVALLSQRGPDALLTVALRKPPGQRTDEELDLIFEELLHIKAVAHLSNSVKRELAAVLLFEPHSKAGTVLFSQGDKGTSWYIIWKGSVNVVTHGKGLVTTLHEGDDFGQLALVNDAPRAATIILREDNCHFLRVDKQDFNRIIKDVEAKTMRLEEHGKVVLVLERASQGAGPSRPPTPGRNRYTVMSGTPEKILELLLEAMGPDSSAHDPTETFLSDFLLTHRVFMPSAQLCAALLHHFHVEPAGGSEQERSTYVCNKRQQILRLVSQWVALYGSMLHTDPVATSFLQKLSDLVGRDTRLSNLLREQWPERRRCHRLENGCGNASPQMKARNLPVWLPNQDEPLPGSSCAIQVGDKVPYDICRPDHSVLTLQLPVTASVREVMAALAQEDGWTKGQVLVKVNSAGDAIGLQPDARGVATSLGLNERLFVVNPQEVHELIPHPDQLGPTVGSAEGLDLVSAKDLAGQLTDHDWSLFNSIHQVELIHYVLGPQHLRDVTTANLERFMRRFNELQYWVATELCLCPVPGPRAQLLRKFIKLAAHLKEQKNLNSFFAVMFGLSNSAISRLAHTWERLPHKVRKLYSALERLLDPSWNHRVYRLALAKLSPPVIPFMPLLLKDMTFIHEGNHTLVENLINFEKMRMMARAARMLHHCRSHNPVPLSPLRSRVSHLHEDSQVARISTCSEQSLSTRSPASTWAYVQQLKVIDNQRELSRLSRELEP

As to `O=C(O)C1=CC[C@@H](c2ccc(Cl)cc2)N(S(=O)(=O)c2ccc(Cl)cc2)[C@H]1c1ccc(Br)cc1`, the Potency in experiment [1] was 75.7 µM (active). Besides, the Potency result in experiment [2], in experiment [3], in experiment [4] and in experiment [5] was “inactive” each time.

Turning to `Brc1ccc(C2Nc3cccc4cccc(c34)N2)cc1`, the Potency result in experiment [1], in experiment [2], in experiment [3], in experiment [4] and in experiment [5] was “inactive” in each case.

As to `CC1(C(=O)NS(=O)(=O)c2cccc(Cl)c2)CCN1C(=O)C1(c2ccc(Cl)cc2)CCC1` (stereo not given), the Potency in experiment [1] is 11.2 µM (active). For the same compound, in experiment [2], the Potency entry is “inactive”. Also, the activation in experiment [3] was 6.65% [at 17.1 µM, percent relative to cAMP agonist control]; in experiment [5] it was 5.49% [at 30.8 µM]. Further, in experiment [4], the activity change, negative = inhibition is -18.6% [at 30.8 µM].

With `O=C1C(=Cc2ccccc2Cl)CCc2ccccc21`, the Potency result in experiment [1], in experiment [2], in experiment [3], in experiment [4] and in experiment [5] was “inactive” throughout.

Regarding `Cc1ccc(N(C(=O)c2ccccc2Cl)C2=NC(C)CS2)c(C)c1` (stereo not given), the Potency result in experiment [1] and in experiment [2] was “inactive” throughout. Further, the activation is 5.24% [at 17.1 µM, percent relative to cAMP agonist control] in experiment [3] and 26.9% [at 30.8 µM] in experiment [5]. For the same compound, the activity change, negative = inhibition in experiment [4] is -24.5% [at 30.8 µM].

For `COc1cc(/C=C2/C(=O)NN(c3ccc(Cl)c(Cl)c3)C2=O)cc([N+](=O)[O-])c1O`, in experiment [1], the Potency was 6.75 µM (active). Besides, the Potency result in experiment [2], in experiment [3], in experiment [4] and in experiment [5] was “inactive” each time.

For the compound `COc1cc(C(c2c(C(=O)O)[nH]c3ccccc23)c2c(C(=O)O)[nH]c3ccccc23)ccc1OCc1ccccc1`, the Potency in experiment [1] was 15.1 µM (active). Further, the Potency entry in experiment [2], in experiment [3], in experiment [4] and in experiment [5] was “inactive” each time.

With `O=c1ccc(-c2ccccc2)nn1Cc1ccc(Cl)cc1`, the Potency entry in experiment [1], in experiment [2], in experiment [3], in experiment [4] and in experiment [5] was “inactive” in each case.

For `O=C(N/N=C/c1cc(Cl)c(O)c(Cl)c1)c1cc2c(ccc3ccccc32)o1`, the Potency in experiment [1] was 60.1 µM (active). For the same compound, the Potency entry in experiment [2], in experiment [3], in experiment [4] and in experiment [5] was “inactive” in each case.

Take `Cc1cc(C)n(Cc2ccc(C(=O)N/N=C/c3ccc(-c4ccc([N+](=O)[O-])cc4)o3)o2)n1`: in experiment [1], the Potency was 47.8 µM (active). In addition, the Potency result in experiment [2], in experiment [3], in experiment [4] and in experiment [5] was “inactive” in each case.

For the compound `Cn1c(=O)c2c(nc(NCCc3ccccc3)n2CC(=O)NCCc2ccccc2)n(C)c1=O`, the Potency result in experiment [1], in experiment [2], in experiment [3], in experiment [4] and in experiment [5] was “inactive” each time.

Regarding `c1ccc(C(c2ccccc2)c2ccn[nH]2)cc1`, the Potency result in experiment [1] and in experiment [2] was “inactive” each time. For the same compound, the activation in experiment [3] is 1.43% [at 17.1 µM, percent relative to cAMP agonist control]; in experiment [5], 11.3% [at 30.8 µM]. The activity change, negative = inhibition in experiment [4] was -9.38% [at 30.8 µM].

Turning to `CCOC(=O)C1=C(C)N=c2s/c(=C\c3ccc(OCC(=O)O)cc3)c(=O)n2C1c1ccc(OC(C)C)cc1` (stereo not given), the Potency in experiment [1] was 75.7 µM (active). Besides, the Potency entry in experiment [2], in experiment [3], in experiment [4] and in experiment [5] was “inactive” in each case.

On to `CC1CCN(c2ccc3c(c2)S(=O)(=O)c2cccc(C(=O)NC4CCCCC4)c2C3=O)CC1`, for which the Potency entry in experiment [1] and in experiment [4] was “inactive” throughout. Also, the values for the Potency in experiment [2], in experiment [3] and in experiment [5] were 89.1 µM (active), 100 µM (active) and 50.1 µM (active), respectively.

On to `Cc1cc(C)c2sc(N(CCCN(C)C)C(=O)c3ccc(S(=O)(=O)N(C)C4CCCCC4)cc3)nc2c1`, for which the Potency result in experiment [1], in experiment [2], in experiment [3], in experiment [4] and in experiment [5] was “inactive” each time.

With `Cc1ccc(S(=O)(=O)N2[C@@H](c3ccc(F)cc3)C(C(=O)O)=CC[C@H]2c2ccc(C(C)C)cc2)cc1`, in experiment [1], the Potency was 75.7 µM (active). Besides, the Potency entry in experiment [2], in experiment [3], in experiment [4] and in experiment [5] was “inactive” in each case.

Regarding `O=C(C1CC1)N1c2ccccc2Sc2ccccc21`, the Potency entry in experiment [1], in experiment [2], in experiment [3], in experiment [4] and in experiment [5] was “inactive” throughout.

On to `Cc1ccc(C(C)C)c(OCc2ccc(C(=O)N/N=C/c3ccc(O)c(O)c3)cc2)c1`, for which the Potency in experiment [1] was 33.8 µM (active). The Potency result in experiment [2], in experiment [3], in experiment [4] and in experiment [5] was “inactive” in each case.

Take `Cc1ccc([C@H]2C(C(=O)O)=CC[C@@H](c3ccc(C(C)C)cc3)N2S(=O)(=O)c2ccc(C)cc2)cc1`: the Potency in experiment [1] is 75.7 µM (active). Moreover, the Potency entry in experiment [2], in experiment [3], in experiment [4] and in experiment [5] was “inactive” each time.

Turning to `Nc1nc2c(ncn2[C@@H]2O[C@H](CNS(=O)(=O)N3CCCC3)[C@@H](O)[C@H]2O)c(=O)[nH]1`, the Potency result in experiment [1], in experiment [2], in experiment [3], in experiment [4] and in experiment [5] was “inactive” throughout.

Turning to `O=C(Nc1ccccc1Cc1ccccc1)c1ccccc1NS(=O)(=O)c1ccc(Cl)s1`, in experiment [1], the Potency was 22.4 µM (active). Besides, the Potency entry in experiment [2] is “inactive”. In addition, the activation in experiment [3] is 8.53% [at 17.1 µM, percent relative to cAMP agonist control]; in experiment [5] it was 8.31% [at 30.8 µM]. In experiment [4], the activity change, negative = inhibition is -15.4% [at 30.8 µM].

Consider `O=C(Cc1ccc(Br)cc1)N(Cc1ccccc1)c1ccccn1`, for which the Potency result in experiment [1], in experiment [2], in experiment [3], in experiment [4] and in experiment [5] was “inactive” in each case.

For the compound `Cc1nnc(SCc2ccccc2CSc2nnc(C)s2)s1`, the Potency result in experiment [1], in experiment [2], in experiment [3], in experiment [4] and in experiment [5] was “inactive” each time.
